Reference: PubChem BioAssay
Activity calls are given as the source filed them.

Columns and labels:
[1] = binders of probe aFSTL3 on microarray, primary screen, stem cell growth factor project, biochemical, small-molecule microarray, fluorescence 635/667 (AID 1064); settings: higher = more signal;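 further: measures binding of the biotinylated anti-FSTL3 antibody to printed compounds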
[2] = binders from COS7 lysate, DM2A8 probe, primary screen, torsin A project, cell lysate, small-molecule microarray, fluorescence 635/667 (AID 1065); settings: higher = more signal, COS7 lysate expressing mutant human TOR1A
[3] = binders of probe aFGF2 on microarray, primary screen, stem cell growth factor project, biochemical, small-molecule microarray, fluorescence 635/667 (AID 1067); settings: higher = more signal;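 further: measures binding of biotinylated aFGF2 protein to printed compounds on slides; z-score merges feature fluorescence and signal-to-noise across triplicate slides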
[4] = binders of probe aFGF10 on microarray, primary screen, stem cell growth factor project, biochemical, small-molecule microarray, fluorescence 635/667 (AID 1071); settings: higher = more signal;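 further: score merges 667 nm spot intensity and signal to noise from triplicate slides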
[5] = target: Neurogenic locus notch homolog protein 2 (Homo sapiens) (UniProt Q04721); test: Notch2 binders on small-molecule microarrays, primary screen, biochemical, small-molecule microarray, 635 nm fluorescence, stem cell growth factors (AID 1073); settings: Notch2 binding, higher = more signal
[6] = target: Pro-neuregulin-1, membrane-bound isoform (Homo sapiens) (UniProt Q02297); test: NRG1 binders on small-molecule microarrays, primary screen, psychiatric disease protein project, biochemical, small-molecule microarray, fluorescence 635/667 (AID 1075); settings: NRG1 binding, 635 nm fluorescence, higher = more signal;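 further: score combines 667 nm spot fluorescence with signal to noise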
[7] = tested on: Neuregulin-1 EGF-like domain; test: binders of neuregulin-1 EGF-like domain, primary screen, biochemical, small-molecule microarray, 635 nm fluorescence (AID 1081); settings: small-molecule microarray binding, higher = more signal;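 further: binding of the protein to compounds printed on small-molecule microarray slides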
[8] = FRG1 promoter luciferase signal modulators, primary screen, FRG1 inhibition for FSHD, cell-based, C2C12 myotubes, firefly/Renilla luciferase, luminescence (AID 1084); settings: higher = more signal, called active from +8 up or from −8 down
[9] = binders of probe aFST on microarray, primary screen, stem cell growth factor project, biochemical, small-molecule microarray, fluorescence 635/667 (AID 1086); settings: higher = more signal;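 further: score merges 667 nm fluorescence with signal-to-noise of each printed compound spot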
[10] = binders of probe aHhip on microarray, primary screen, stem cell growth factor project, biochemical, small-molecule microarray, fluorescence 635/667 (AID 1087); settings: higher = more signal;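 further: score merges spot fluorescence at 667nm with spot signal to noise ratio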
[11] = tested on: PRMT1 (protein arginine N-methyltransferase 1); test: PRMT1 binders on small-molecule microarrays, primary screen, biochemical, small-molecule microarray, 635 nm fluorescence (AID 1088); settings: small-molecule microarray binding, higher = more signal;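 further: binding of Prmt1 protein to compounds spotted on small-molecule microarray slides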
[12] = yeast growth modulation, basal conditions, primary screen, YJM789 clinical isolate, OD600, 24 h (AID 1089);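 further: growth of clinical yeast isolate S. cerevisiae YJM 789 seeded 1000 cells per well; test concentration not given here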; settings: S. cerevisiae YJM789 growth, higher = more signal, called active from +8 up or from −8 down
[13] = fission yeast growth modulation, primary screen, strain 972, OD600, 24 h, no modulator (AID 1090);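 further: basal condition with compound alone and no growth modifier present; test concentration not given here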; settings: S. pombe 972 growth, higher = more signal, called active from +8 up or from −8 down
[14] = S. cerevisiae growth modulation with rapamycin, primary screen, strain BY4716, OD600, 96 h (AID 1091); settings: higher = more signal, called active from +8 up or from −8 down; further: test concentration not given here
[15] = target: Torsin-1A-interacting protein 2 (Homo sapiens) (UniProt Q8NFQ8); test: LULL1 binders on small-molecule microarray, primary screen, cell lysate, human LULL1 lysate, 635/667 nm fluorescence (AID 1092); settings: hLULL1 lysate binding, 635 nm fluorescence, higher = more signal;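 further: probe is lysate of COS7 cells overexpressing human LULL1; score merges per-feature 667 nm fluorescence with signal-to-noise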
[16] = E. coli growth modulation, two-sided OD650, primary screen, E. coli filamentation project, strain DRC41, 24 h (AID 1093); settings: OD650, 24 h, higher = more signal, called active from +8 up or from −8 down;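 further: MC1000 strain lacking acrAB efflux and sulA so SOS filamentation is blocked; test concentration not given here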
[17] = small-molecule microarray binders of probe aLefty2, primary screen, biochemical, biotinylated probe, 635/667 nm fluorescence (AID 1094); settings: higher = more signal;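 further: score merges spot fluorescence near 667 nm with spot signal-to-noise ratio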
[18] = tested on: Noggin (protein binding on small-molecule microarray); test: Noggin binders on small-molecule microarray, primary screen, biochemical, 635/667 nm fluorescence (AID 1095); settings: 635 nm fluorescence, higher = more signal;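 further: score merges 667 nm feature fluorescence with signal to noise over triplicate slides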
[19] = target: Neurogenic locus notch homolog protein 3 (Homo sapiens) (UniProt Q9UM47); test: NOTCH3 binders on small-molecule microarray, primary screen, biochemical, 635/667 nm fluorescence (AID 1096); settings: NOTCH3 binding, 635 nm fluorescence, higher = more signal
[20] = small-molecule microarray binders of probe aEGFR, primary screen, biochemical, biotinylated probe, 635/667 nm fluorescence (AID 1097); settings: higher = more signal;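 further: probe is a biotinylated anti-EGFR antibody binding compounds printed on slides; score combines fluorescence near 667 nm and signal to noise of each spot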

Pro-neuregulin-1, membrane-bound isoform (Homo sapiens), sequence (Q02297 whole entry, looked up, the tested form may be a part, canonical isoform): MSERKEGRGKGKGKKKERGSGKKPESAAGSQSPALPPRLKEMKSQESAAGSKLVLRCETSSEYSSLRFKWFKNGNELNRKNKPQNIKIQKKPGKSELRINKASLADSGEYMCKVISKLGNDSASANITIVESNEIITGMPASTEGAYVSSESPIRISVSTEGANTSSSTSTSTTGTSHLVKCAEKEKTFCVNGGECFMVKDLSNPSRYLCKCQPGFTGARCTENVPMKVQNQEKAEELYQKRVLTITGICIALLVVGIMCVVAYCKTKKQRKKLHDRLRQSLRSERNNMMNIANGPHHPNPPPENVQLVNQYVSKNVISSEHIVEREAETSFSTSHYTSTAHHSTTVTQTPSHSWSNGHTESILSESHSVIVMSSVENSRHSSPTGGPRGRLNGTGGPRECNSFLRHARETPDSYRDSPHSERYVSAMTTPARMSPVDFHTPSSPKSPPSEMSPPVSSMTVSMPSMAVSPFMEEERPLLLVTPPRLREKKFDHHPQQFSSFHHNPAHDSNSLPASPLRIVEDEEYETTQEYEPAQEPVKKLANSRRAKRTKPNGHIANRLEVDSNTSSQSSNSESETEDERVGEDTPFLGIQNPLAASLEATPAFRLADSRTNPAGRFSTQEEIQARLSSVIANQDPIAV
Neurogenic locus notch homolog protein 3 (Homo sapiens), sequence (Q9UM47 whole entry, looked up): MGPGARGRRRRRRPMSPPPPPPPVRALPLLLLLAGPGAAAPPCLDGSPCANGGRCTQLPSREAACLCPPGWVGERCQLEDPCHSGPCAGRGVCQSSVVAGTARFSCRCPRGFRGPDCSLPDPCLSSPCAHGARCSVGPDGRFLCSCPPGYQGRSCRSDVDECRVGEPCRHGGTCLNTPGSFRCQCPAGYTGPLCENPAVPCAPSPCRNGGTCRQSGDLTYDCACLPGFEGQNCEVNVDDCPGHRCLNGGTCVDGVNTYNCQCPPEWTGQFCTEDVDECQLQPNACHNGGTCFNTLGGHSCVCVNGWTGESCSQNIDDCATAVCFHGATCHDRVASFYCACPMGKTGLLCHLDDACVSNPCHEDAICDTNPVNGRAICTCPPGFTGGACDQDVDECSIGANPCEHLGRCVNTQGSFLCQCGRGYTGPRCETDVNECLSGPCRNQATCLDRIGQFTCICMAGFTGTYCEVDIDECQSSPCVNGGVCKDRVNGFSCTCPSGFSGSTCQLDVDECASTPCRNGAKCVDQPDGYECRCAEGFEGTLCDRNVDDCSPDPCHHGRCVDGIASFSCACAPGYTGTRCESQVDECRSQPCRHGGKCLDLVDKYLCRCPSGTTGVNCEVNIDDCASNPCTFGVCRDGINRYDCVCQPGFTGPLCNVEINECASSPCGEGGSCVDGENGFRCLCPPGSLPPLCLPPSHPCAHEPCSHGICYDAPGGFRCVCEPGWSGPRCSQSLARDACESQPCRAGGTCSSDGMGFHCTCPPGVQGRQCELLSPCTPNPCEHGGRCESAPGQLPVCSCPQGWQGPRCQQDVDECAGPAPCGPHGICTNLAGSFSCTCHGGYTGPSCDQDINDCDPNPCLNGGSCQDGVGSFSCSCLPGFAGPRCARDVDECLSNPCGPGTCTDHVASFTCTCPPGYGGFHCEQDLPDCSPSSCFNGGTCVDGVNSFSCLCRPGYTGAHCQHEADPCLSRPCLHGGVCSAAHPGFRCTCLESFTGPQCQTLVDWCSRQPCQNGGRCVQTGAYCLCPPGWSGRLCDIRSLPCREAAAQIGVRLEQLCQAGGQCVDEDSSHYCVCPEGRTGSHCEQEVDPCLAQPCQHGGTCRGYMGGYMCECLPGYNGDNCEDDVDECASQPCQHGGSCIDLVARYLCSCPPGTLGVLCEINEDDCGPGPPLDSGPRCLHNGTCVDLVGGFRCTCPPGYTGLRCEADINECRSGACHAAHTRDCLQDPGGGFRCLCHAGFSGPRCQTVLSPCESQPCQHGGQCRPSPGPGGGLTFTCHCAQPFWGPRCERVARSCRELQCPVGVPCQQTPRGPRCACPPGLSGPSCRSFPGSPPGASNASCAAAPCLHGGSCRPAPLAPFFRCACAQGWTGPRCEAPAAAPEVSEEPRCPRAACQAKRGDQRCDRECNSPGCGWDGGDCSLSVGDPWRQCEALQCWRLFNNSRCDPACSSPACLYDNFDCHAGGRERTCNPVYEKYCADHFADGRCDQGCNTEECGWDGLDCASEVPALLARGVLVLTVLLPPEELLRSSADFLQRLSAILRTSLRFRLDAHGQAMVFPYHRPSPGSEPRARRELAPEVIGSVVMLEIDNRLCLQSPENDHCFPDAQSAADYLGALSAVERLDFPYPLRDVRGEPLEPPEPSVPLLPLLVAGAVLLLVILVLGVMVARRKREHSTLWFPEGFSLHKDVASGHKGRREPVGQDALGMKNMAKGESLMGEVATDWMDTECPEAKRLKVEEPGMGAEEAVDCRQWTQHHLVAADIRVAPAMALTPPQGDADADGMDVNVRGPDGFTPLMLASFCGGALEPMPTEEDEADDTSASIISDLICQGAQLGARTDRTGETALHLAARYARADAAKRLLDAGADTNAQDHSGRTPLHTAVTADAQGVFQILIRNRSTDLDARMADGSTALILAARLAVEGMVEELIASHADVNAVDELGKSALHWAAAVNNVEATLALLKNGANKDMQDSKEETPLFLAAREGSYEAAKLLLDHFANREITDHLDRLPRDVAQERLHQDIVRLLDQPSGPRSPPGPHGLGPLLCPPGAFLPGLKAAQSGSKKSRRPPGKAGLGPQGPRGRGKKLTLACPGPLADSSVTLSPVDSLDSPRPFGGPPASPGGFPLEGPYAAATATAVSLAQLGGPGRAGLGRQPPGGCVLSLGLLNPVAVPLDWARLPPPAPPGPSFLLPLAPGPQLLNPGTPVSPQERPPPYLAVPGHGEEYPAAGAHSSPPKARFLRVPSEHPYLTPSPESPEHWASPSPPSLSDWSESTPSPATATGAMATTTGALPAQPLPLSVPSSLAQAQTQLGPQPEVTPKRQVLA
Torsin-1A-interacting protein 2 (Homo sapiens), sequence (Q8NFQ8 whole entry, looked up): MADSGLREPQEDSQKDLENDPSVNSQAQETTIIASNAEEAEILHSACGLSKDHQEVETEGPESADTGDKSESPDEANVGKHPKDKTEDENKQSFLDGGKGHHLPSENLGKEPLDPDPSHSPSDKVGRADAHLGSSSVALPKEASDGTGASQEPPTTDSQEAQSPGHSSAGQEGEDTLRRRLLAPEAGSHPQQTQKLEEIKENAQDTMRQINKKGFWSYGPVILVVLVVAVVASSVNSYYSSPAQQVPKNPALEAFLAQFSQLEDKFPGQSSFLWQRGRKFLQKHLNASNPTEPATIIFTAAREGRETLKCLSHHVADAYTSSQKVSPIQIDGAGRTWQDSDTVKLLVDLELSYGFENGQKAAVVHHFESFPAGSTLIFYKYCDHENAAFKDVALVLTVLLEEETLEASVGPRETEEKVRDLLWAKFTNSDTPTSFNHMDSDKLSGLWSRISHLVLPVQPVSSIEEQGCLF

| Structure (SMILES) | composite z-score [1] | composite z-score [2] | composite z-score [3] | composite z-score [4] | composite z-score [5] | composite z-score [6] | composite z-score [7] | z-score [8] | composite z-score [9] | composite z-score [10] | composite z-score [11] | z-score [12] | z-score [13] | z-score [14] | composite z-score [15] | z-score [16] | composite z-score [17] | composite z-score [18] | composite z-score [19] | composite z-score [20] |
| --- | --- | --- | --- | --- | --- | --- | --- | --- | --- | --- | --- | --- | --- | --- | --- | --- | --- | --- | --- | --- |
| COCCOC(=O)N1C(=O)[C@@]2(c3ccccc31)[C@H](C(=O)Nc1nc3ccccc3s1)[C@H]1C(=O)O[C@H](c3ccccc3)[C@H](c3ccccc3)N1[C@@H]2c1ccc(O)cc1 | 0.0605 | 0.202 | 0.074 | 0.823 | 1.44 | 0.57 | 1.28 | 2.8 (inactive) | 0.442 | 0.0302 | 1.53 | 3.43 (inactive) | 1.8 (inactive) | 8.35 (active) | 1.76 | 2.9 (inactive) | 0.219 | 0.565 | 1.1 | 0.254 |
| C=CCC(OC(C)=O)[C@@H]1[C@@H](N(Cc2cccc3ccccc23)C(=O)Cc2ccc(OC)cc2)c2cc(OCCCO)ccc2N1C(=O)Cc1ccc(OC)cc1 (stereo not given in full) | 0.163 | 0.045 | -0.0396 | -0.236 | -0.111 | -0.0173 | -0.832 | -0.781 (inactive) | -0.0127 | -0.113 | -0.59 | 0.395 (inactive) | -1.38 (inactive) | -0.275 (inactive) | 0.0872 | 2.21 (inactive) | -0.0691 | -0.318 | -0.89 | -0.166 |
| CC(C)C[C@@H]1NC(=O)[C@@]23C(=O)N[C@@H](Cc4ccccc4)C2[C@H](C)[C@@]2(C)O[C@H]2C3/C=C/CC/C=C/CNC(=O)[C@@H](C)NC1=O (stereo not given in full) | -0.574 | 0.408 | -0.178 | 0.408 | 0.578 | -0.418 | 0.635 | -1.05 (inactive) | 0.17 | 0.21 | 0.118 | 0.395 (inactive) | -0.619 (inactive) | -0.697 (inactive) | -0.664 | 2.82 (inactive) | -0.19 | 1.28 | 0.71 | -0.162 |
| COCCOC(=O)N1C(=O)[C@@]2(c3cc(C#CC4(O)CCCCCC4)ccc31)[C@H](c1ccccc1OCCO)N1[C@H](c3ccccc3)[C@H](c3ccccc3)OC(=O)[C@H]1[C@@H]2C(=O)Nc1nc2ccccc2s1 | -0.172 | 1.05 | 0.0359 | 0.659 | 1.11 | 0.41 | 1.26 | 1.54 (inactive) | 0.325 | -0.121 | 1.55 | 2.04 (inactive) | -0.312 (inactive) | 3.94 (inactive) | 2.09 | 2.69 (inactive) | 0.0498 | 0.724 | 1.09 | 0.0403 |
| CC(C)(C)OC(=O)CC[C@@]1(C(=O)N2CCOCC2)N=C(c2ccc(OCCCO)cc2)O[C@@H]1c1ccccc1 | 1.19 | 0.426 | 0.088 | 0.435 | 1.07 | 2.16 | 1.36 | -1.79 (inactive) | 0.517 | 0.28 | 1.58 | 0.153 (inactive) | -0.0631 (inactive) | 0.248 (inactive) | 3.95 | 1.32 (inactive) | 0.32 | 0.743 | 0.274 | 0.233 |
| C/C=C/[C@@H](CCn1cc(CCO[Si](C(C)C)(C(C)C)C(C)C)nn1)[Si](C)(C)c1ccc(OC)cc1 | 0.502 | -0.416 | -0.271 | -2.29 | -2.88 | -0.774 | -0.48 | -1.33 (inactive) | -0.986 | -0.413 | -0.551 | -3.08 (inactive) | -2.88 (inactive) | -1.94 (inactive) | -0.356 | -0.715 (inactive) | -0.275 | -1.15 | -3.03 | -0.406 |
| CO[C@H]1O[C@H](CO)[C@@H](OC(=O)Nc2ccccc2)[C@H](OC(=O)Nc2ccccc2-c2ccccc2)[C@H]1OC(=O)Nc1ccccc1-c1ccccc1 | 0.183 | 1.85 | -0.0449 | 0.567 | 0.555 | 1.31 | 1.3 | -0.114 (inactive) | 0.714 | -0.0296 | 1.54 | -2.03 (inactive) | -0.674 (inactive) | 1.22 (inactive) | 2.91 | 1.39 (inactive) | -0.0699 | 0.764 | 0.965 | -0.0978 |
| Cc1ccc(S[C@]2(C(=O)NC3CC3)CC(=O)N(Cc3ccccc3C(F)(F)F)[C@@H]2c2ccc(CO)cc2I)cc1 | 1.38 | 0.15 | -0.0139 | 0.152 | -1.13 | 0.37 | 1.2 | -0.967 (inactive) | 0.0584 | 0.219 | 0.279 | -1.31 (inactive) | -4.68 (inactive) | 2.34 (inactive) | 1.1 | -0.195 (inactive) | 0.244 | -0.536 | -0.654 | -0.0899 |
| CC(C)N1C(=O)c2ccccc2[C@@H](C(=O)NCc2ccccc2)[C@@H]1c1ccc(CO)cc1 | -0.0604 | 0.317 | -0.0806 | -0.723 | -0.423 | 0.844 | 1.15 | -0.331 (inactive) | -0.0768 | -0.141 | -0.238 | 0.582 (inactive) | -0.579 (inactive) | 1.31 (inactive) | 0.979 | 0.846 (inactive) | -0.109 | -0.608 | -0.904 | -0.273 |
| NCCCCCCNC(=O)[C@@H]1C[C@@H]2C(=O)N[C@@H](Cc3ccccc3)C(=O)N2[C@@H]1c1ccc(O)cc1 | 1.38 | 0.757 | -0.0715 | -0.113 | 0.179 | 1.25 | 1.33 | 0.611 (inactive) | 0.422 | -0.265 | 0.914 | -0.507 (inactive) | -1.11 (inactive) | -0.373 (inactive) | 1.36 | 0.792 (inactive) | 0.635 | 0.561 | 0.164 | -0.063 |
